Laboratory results from PubChem BioAssay AID1509 (The Scripps Research Institute Molecular Screening Center, 2009).
Hit rate of the full screen: of about 220,000 compounds, about 770 (0.35%) were called active. Cut-off read from the data, not from the text of the source: active = activation above about 11%; inactive = the rest. What follows is part of a selection rich in actives, with near analogues and random picks from the rest. Where a SMILES comes first, the peptide text is derived from it. [ ]: non-standard residue; d: D form. ξ: configuration not given here. ξM = CSCCC(N)C(=O)O

target: Sphingosine 1-phosphate receptor 4 (Homo sapiens) (UniProt O95977); assay: S1P4 receptor agonists, primary screen, cell-based (AID 1509); details: S1P4-expressing cell line, agonist reporter assay; at 4.98 µM; hits give high values;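 note: 0% = DMSO vehicle and 100% = reference agonist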
Sequence (O95977 whole entry, looked up): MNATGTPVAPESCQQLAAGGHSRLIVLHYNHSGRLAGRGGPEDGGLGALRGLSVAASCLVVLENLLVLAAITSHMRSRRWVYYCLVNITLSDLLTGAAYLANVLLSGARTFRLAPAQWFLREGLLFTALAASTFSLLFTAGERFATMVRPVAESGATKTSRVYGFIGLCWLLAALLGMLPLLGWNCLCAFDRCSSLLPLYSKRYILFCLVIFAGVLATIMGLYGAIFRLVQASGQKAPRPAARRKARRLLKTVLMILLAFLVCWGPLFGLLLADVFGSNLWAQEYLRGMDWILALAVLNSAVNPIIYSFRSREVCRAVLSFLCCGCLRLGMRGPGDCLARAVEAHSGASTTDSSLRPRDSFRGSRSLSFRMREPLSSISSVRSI

| Structure (SMILES) | activation |
| --- | --- |
| CCOC(=O)NNC(=O)c1ccc(Cl)cc1 | -0.78% (inactive) |
| Cc1cc(NC(=O)c2cc(-c3cccs3)on2)nn1Cc1ccc(Cl)cc1 | 13.1% (active) |
| COc1cccc(CN(C)CC(=O)Nc2ccccc2C(=O)Nc2ccccc2)c1 | 0.57% (inactive) |
| CC(=O)Nc1ccc(Nc2c3ccccc3nc3ccccc23)cc1 | 4.18% (inactive) |
| Cc1ccc(N/C(N)=N/c2nc(C(F)(F)F)cc(C(F)(F)F)n2)cc1 | 2.06% (inactive) |
| O=S(=O)(Nc1ccc(Cl)cn1)c1cnc(Cl)c(Br)c1 | 0.57% (inactive) |
| Cc1ccc(-n2c(C)cc(C(=O)CN3C(=O)C(=O)N(C4CCCC4)C3=O)c2C)cc1 | 0.78% (inactive) |
| O=S(=O)(NCCc1ccncc1)c1ccccc1 | -2.17% (inactive) |
| C/C(CCC(=O)OC[C@H]1O[C@H](C#Cc2ccccc2)C=C[C@@H]1Oc1ccc(C)cc1)=N\OC[C@@H](O)[C@H]1O[C@@H]2OC(C)(C)O[C@@H]2[C@H]1O | 0.09% (inactive) |
| O=C(OCc1ccc([N+](=O)[O-])cc1)c1ccccn1 | -1.16% (inactive) |
| Cc1ccc2c(c1)nnc1nnc(SCC(=O)O)n12 | 0.65% (inactive) |
| CC(=O)c1ccc(S(=O)(=O)N2CCN(C(=O)/C=C/c3ccc4ccccc4n3)CC2)cc1 | -0.28% (inactive) |
| O=C(Nc1ccc(NC(=O)c2ccco2)c(Cl)c1)c1cccc([N+](=O)[O-])c1 | 1.27% (inactive) |
| O=C(Cn1nnc2ccccc2c1=O)NCc1ccc(Cl)cc1 | -1.75% (inactive) |
| Cc1ccc(NC(=O)Nc2ccccc2)c(Br)c1 | 19.4% (active) |
| O=C1C(Cc2ccc(O)cc2)NC(=S)N1Cc1ccccc1 (configuration not stated) | 0.05% (inactive) |
| Cc1cc(C)c(C#N)c(SCC(=O)Nc2ccccc2)n1 | 2.39% (inactive) |
| COc1ccc(C(C(=O)NC(C)(C)C)N(C(=O)Cn2nnc3ccccc32)c2ccc(C(C)=O)cc2)cc1O (configuration not stated) | 0.1% (inactive) |
| Cc1cc2c(C)nc(N/N=C/c3ccccc3)nc2o1 | -1.39% (inactive) |
| COc1ccc(C(=O)N2CCc3cc(OC)c(OC)cc3C2c2cccc([N+](=O)[O-])c2)cc1 (configuration not stated) | 0.65% (inactive) |
| COC(=O)c1cc(C(=O)N(Cc2ccccc2)c2ccccn2)cc([N+](=O)[O-])c1 | 1.87% (inactive) |
| CCCCc1ccc(S(N)(=O)=O)cc1 | -0.75% (inactive) |
| NNC(=O)c1ccc(COCC(F)(F)C(F)F)cc1 | -0.58% (inactive) |

| Structure (SMILES) | activation |
| --- | --- |
| CC(C)(C)C(=O)NCCCNc1ccc([N+](=O)[O-])cc1 | 0.65% (inactive) |
| O=[N+]([O-])c1ccc2[nH]c3c(c2c1)CCCC3O (configuration not stated) | 0.79% (inactive) |
| COc1ccc(C2CC(c3cccs3)=NN2c2ccccc2)cc1 (configuration not stated) | 11.6% (active) |
| COc1ccc(N(CC(=O)NC2CCCC2)C(=O)CS(=O)CC(=O)Nc2ccc3c(c2)OCO3)cc1 (configuration not stated) | 1.8% (inactive) |
| Cc1cc(C)c(C#N)c(SCC(=O)NN2CC(=O)N(c3ccccc3F)CC2=O)n1 | 55.1% (active) |
| COc1ccc(N2C(=O)C(Cc3ccccc3)NC2=S)cc1 (configuration not stated) | 18.3% (active) |
| O=C(CN1C(=O)NC(Cc2ccccc2)(Cc2ccccc2)C1=O)NCC1CCCCC1 | -1.64% (inactive) |
| CN(C)S(=O)(=O)c1ccc(Cl)c(NC(=O)COC(=O)CC(NC(N)=O)c2ccc(Cl)cc2)c1 (configuration not stated) | 1.79% (inactive) |
| CCOC(=O)CC(NC(=O)C1c2ccccc2Oc2ccccc21)c1ccc(C)cc1 (configuration not stated) | -0.87% (inactive) |
| O=c1cc(N2CCCCC2)c(-c2ccccc2)nn1Cc1cccc(F)c1 | 0.58% (inactive) |
| COc1cccc2c1CCC(NC(C)=O)C2=O (configuration not stated) | 1.12% (inactive) |
| CCN(CC)CCCSc1nc2ccccc2s1 | -1.06% (inactive) |
| CC(C)(C)C1CCC(C(=O)Nc2cccnc2)CC1 (configuration not stated) | -0.6% (inactive) |
| CCOc1ccc(N2CC(C(=O)N/N=C/c3sccc3C)CC2=O)cc1 (configuration not stated) | -0.25% (inactive) |
| CC(=O)Nc1ccc(NC(=O)CSc2ncnc3c2cnn3Cc2ccccc2)cc1 | -0.48% (inactive) |
| Cc1ccc(S(=O)(=O)NC(=O)Nc2nc(-c3ccc(F)c(F)c3)cs2)cc1 | 1.19% (inactive) |
| CCn1c(CNC(=O)c2ccco2)nnc1SCC(=O)Nc1cccc(F)c1 | 1.91% (inactive) |
| Cc1csc(NC(=O)CSc2ccc(-c3ccc(F)cc3)nn2)n1 | 0.5% (inactive) |
| O=C(CSc1nnc(Cc2ccccc2)n1-c1ccccc1)N1CCOCC1 | -2.13% (inactive) |
| Cc1cc(NC(=O)CSc2nnc(Nc3ccccc3F)s2)no1 | 0.31% (inactive) |
| O=C1C=C(c2ccc(Cl)cc2)C(=O)N1Nc1ccccc1 | -3.55% (inactive) |
| CCOC(=O)/C(C#N)=C/c1ccc(OCC(=O)Nc2ccccc2)c(OC)c1 | -0.12% (inactive) |
| C=CCOc1c(CNn2cn[nH]c2=S)cccc1OC | 0.93% (inactive) |

| Structure (SMILES) | activation |
| --- | --- |
| CCc1ccc(/C=N/NC(=O)c2ccc(OC3CCCC3)cc2)s1 | 0.66% (inactive) |
| CC(C)(C)n1cnnc1Sc1ccc([N+](=O)[O-])cn1 | -0.36% (inactive) |
| Cc1ccc(CC(=O)Nc2cccc(C#N)c2)cc1 | 1.55% (inactive) |
| Cc1nc(-c2nnc(SCC(=O)Nc3cc(C(F)(F)F)cc(C(F)(F)F)c3)n2C)cs1 | -0.18% (inactive) |
| COC(=O)[C@@H]1CC[C@H](C)[C@@H](c2ccc(C)cc2)N1C(=O)c1ccc(/C=N/O[C@H](C)c2cn([C@@H]3COC[C@H]3O)nn2)cc1 | 44.7% (active) |
| CCOC(=O)N1CCN(c2c(NCCN3CCN(c4ccccc4F)CC3)c(=O)c2=O)CC1 | 1.24% (inactive) |
| FC(F)(F)c1ccnc(Oc2ccc(C3=NCCS3)cc2)c1 | -0.27% (inactive) |
| CNC(=O)c1[nH]cnc1C(=O)N[C@@H](CC(C)C)C(=O)OCc1ccccc1 | 30.9% (active) |
| O=C(CN1CCN(S(=O)(=O)c2ccc(Cl)s2)CC1)NCc1ccc(Cl)cc1 | 0.73% (inactive) |
| COc1ccc(C2=NN(c3ccccc3)C(c3cccs3)C2)cc1 (configuration not stated) | 1.42% (inactive) |
| Cc1cc(C)cc(NC(=O)CSc2ccccc2)c1 | -1.04% (inactive) |
| CC(C)(C)OC(=O)N1CCC(NC(=O)c2[nH]cnc2C(=O)N[C@@H](Cc2ccccc2)C(=O)OCc2ccccc2)CC1 | 0.67% (inactive) |
| O=C(O)/C=C/c1ccc(S(=O)(=O)N2CCCCCC2)cc1 | 1.37% (inactive) |
| CCn1c(CNC(=O)c2ccc(OC)c(OC)c2)nnc1SCC(=O)Nc1ccccc1 | 21.5% (active) |
| CC(=O)NC(=S)Nc1ccc(NC(=O)c2cccnc2)cc1 | -0.19% (inactive) |
| Cc1ccccc1OCCC(=O)OCC(=O)NC(C)c1ccccc1 (configuration not stated) | -1.6% (inactive) |
| CCCNC(=O)c1ccccc1NC(=O)CSCc1ccc(OC)cc1 | 1.75% (inactive) |
| COc1ccc(-n2c(C)cc(C(=O)CN3C(=O)NC4(CCc5ccccc54)C3=O)c2C)cc1 (configuration not stated) | 16.1% (active) |
| CC(Oc1ccc(-c2ccccc2)c(F)c1)c1ccn(S(=O)(=O)c2cccc3ccccc23)n1 (configuration not stated) | -2.56% (inactive) |
| Cn1nnnc1SCC(=O)NNC(=O)c1ccc(Br)cc1 | 0.67% (inactive) |
| O=C(O)CCn1cc(/C=C/C(=O)c2ccc(Cl)cc2)c(-c2cccc(Br)c2)n1 | 0.7% (inactive) |
| Cc1cc(CNC(=O)c2cccc([N+](=O)[O-])c2)c2ccccc2n1 | 1.06% (inactive) |
| Cc1ccsc1/C=N/n1c(=S)[nH]nc(C)c1=O | 3.22% (inactive) |

| Structure (SMILES) | activation |
| --- | --- |
| COc1ccc(-c2ccc(CCC(=O)O)n2NC(=O)c2ccc(C(C)(C)C)cc2)cc1 | -0.13% (inactive) |
| Cc1csc(/N=C/N(C)C)c1C#N | 0.51% (inactive) |
| O=C(CC1C(=O)NCCN1CC(c1ccccc1)c1ccccc1)NCCc1cn[nH]c1 (configuration not stated) | -1.81% (inactive) |
| Cc1cc(C)nc(N(C#N)CC(=O)Nc2ccccc2)n1 | 14.7% (active) |
| Cc1ccc(/C=N/NC(=O)Cn2ccc(C(F)(F)F)n2)o1 | 1.08% (inactive) |
| COc1ccc(CN2CN(C3CCCC3)CSC2=S)cc1 | -0.49% (inactive) |
| O=C(CSc1ccc(-c2ccc(F)cc2)nn1)Nc1ccc2c(c1)OCCO2 | 57.3% (active) |
| COc1ccc(S(=O)(=O)N2CCN(C(=O)c3cc(C)oc3C)CC2)cc1 | 0.82% (inactive) |
| COc1ccc(CCn2c(NN=C3CCCC3)nc3c2c(=O)[nH]c(=O)n3C)cc1 | -1.13% (inactive) |
| COc1ccccc1CNC(=O)CCn1c(=O)sc2ccccc21 | -0.92% (inactive) |
| Cc1ccc(Cn2ccc(NC(=O)c3cc(C(C)C)on3)n2)cc1 | -0.1% (inactive) |
| Cc1cc(C)cc(NC(=O)Cn2cnc3c(nnn3Cc3ccc(F)cc3)c2=O)c1 | -0.07% (inactive) |
| O=C(O)C1C2CC2CN1C(=O)c1ccc(Cl)cc1Cl (configuration not stated) | 0.08% (inactive) |
| CCn1nnnc1SCC(=O)c1ccc(C)cc1C | -0.47% (inactive) |
| CCN(CC)S(=O)(=O)c1cccc(-c2n[nH]c(=S)n2/N=C/c2ccc(C(=O)OC)cc2)c1 | 0.89% (inactive) |
| CCOc1ccc(-c2nnc(-c3ccco3)o2)cc1 | 13.2% (active) |
| O=C(CSc1nnc(Nc2ccccc2)s1)Nc1cccnc1Cl | 62.7% (active) |
| CN(Cc1ccccc1)C(=O)COC(=O)c1ccccc1Nc1ccccc1 | -0.61% (inactive) |
| COCCN(CCOC)S(=O)(=O)c1ccc(/C(O)=C(\C#N)c2nc3ccccc3[nH]2)cc1 | 0.35% (inactive) |
| Nc1cccc(S(=O)(=O)Nc2ccc(SC(F)F)cc2)c1 | 1.21% (inactive) |
| Cc1cc(C(=O)COC(=O)C2CC2)c(C)n1-c1ccc(F)cc1 | 1.5% (inactive) |
| COC(=O)CNC(=O)C(CCSC)NC(C)=O (configuration not stated) (Ac-[ξM]-Gly-OMe) | 29.1% (active) |
| CC(C)c1ccc(NC(=S)NC2CC3C=CC2C3)cc1 (configuration not stated) | -1.16% (inactive) |
